# Screens (PubChem BioAssay)
# HttQ103 aggreg = qHTS Multiplex Assay to Identify Dual Action Probes in a Cell Model of Huntington: Aggregate Formation (GFP) | PC12 HttQ103-GFP aggregates, Acumen cytometry, 40 h | Potency, µM (doses to about 46.1 µM), usual class: inhibitors | 220,000 tested, 1.1% active | AID 1688, 2009; further: nearly all actives have a fitted effect of over 60% in size
#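 PC12 cells stably carrying ecdysone-inducible HTT exon 1 Q103–GFP were induced with tebufenozide (100 nM final) and treated with library compounds in titration. GFP aggregates in lysates were counted by laser scanning cytometry.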
# JMJD2E inh = qHTS Assay for Inhibitors of Human Jumonji Domain Containing 2E (JMJD2E) | Lysine-specific demethylase 4E (Homo sapiens), B2RXH2 | JMJD2E catalytic domain, FDH-coupled NADH fluorescence (FDH is formaldehyde dehydrogenase) | Potency, µM (series often up to 57.1 µM), most hits filed as inhibitors | 230,000 tested, 1.6% active; active means well fitted inhibition curve with a large enough effect, not every such curve was filed as active; inconclusive means small, poorly fitted or top-dose-only effect, or another doubt; inactive means no such curve, though single readings can be large or run the other way; further: nearly all actives have a fitted effect of over 50% in size
# Target sequence (B2RXH2 1-337 limits assumed): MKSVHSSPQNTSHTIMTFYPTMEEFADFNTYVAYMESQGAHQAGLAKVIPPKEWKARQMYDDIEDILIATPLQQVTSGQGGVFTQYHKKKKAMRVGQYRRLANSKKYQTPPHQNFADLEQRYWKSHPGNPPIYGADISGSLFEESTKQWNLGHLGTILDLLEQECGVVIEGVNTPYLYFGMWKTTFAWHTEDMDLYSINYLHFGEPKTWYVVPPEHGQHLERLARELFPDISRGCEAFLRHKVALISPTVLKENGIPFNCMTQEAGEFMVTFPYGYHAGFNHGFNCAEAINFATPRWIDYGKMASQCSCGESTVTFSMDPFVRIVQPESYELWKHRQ
# HTT ATP protect = qHTS Multiplex Assay to Identify Dual Action Probes in a Cell Model of Huntington: Cytoprotection (ATP). 230,000 tested, 0.14% active. PC12 HTT-Q103 induced, cytoprotection, ATP luminescence, 40 h. Potency, µM (highest dose often 56.4 µM), usual class: activators. AID 1471, 2008; further: nearly all actives have a fitted effect of over 45% in size
#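 Readout: ATPlite luminescence (ATP level). Model: stable PC12, inducible Htt exon1 Q103-GFP. Inducer: tebufenozide, 100 nM final. Compounds: dose series. No G418 in medium.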
# GoLoco inh red = qHTS Assay for Inhibitors of RGS12 GoLoco Motif Activity (Red Fluorophore); Guanine nucleotide-binding protein G(i) subunit alpha-1 (Homo sapiens), P63096; Gai1:RGS12 GoLoco peptide FP, rhodamine, 10 min; Potency, µM (doses to about 61.6 µM), actives largely listed as inhibitors; 230,000 tested, 0.44% active; active means well fitted inhibition curve with a large enough effect, not every such curve was filed as active; inactive means no such curve, though single readings can be large or run the other way; further: nearly all actives have a fitted effect of over 30% in size
# FBPA coupling cs = qHTS Assay for Inhibitors of Fructose-1,6-bisphosphate Aldolase from Giardia Lamblia: Coupling assay counterscreen; coupling enzyme system counterscreen, AmpLite Red fluorescence; activity change, negative = inhibition, % at 58.2 µM, hits read low; 290,000 tested, 0.67% active; in the data active means activity change below about -30%
#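 Activity here indicates interference with the coupling reaction, not aldolase inhibition. Compounds at 57.5 uM final met coupling enzymes for 10 min at RT; substrate and AmpLite Red detection followed, with a 525/598 nm fluorescence read after 20 min.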
# VDR inh = Inhibitors of the vitamin D receptor (VDR): qHTS. 400,000 tested, 0.93% active. VDR-SRC2-3 peptide fluorescence polarization, 2 h. AID 504847, 2011. Potency, µM, usual class: inhibitors
#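 Compounds are added to VDR with labelled SRC2-3 coactivator peptide and held 2 h at room temperature. Inhibition of the VDR–peptide interaction is then read as a change in fluorescence polarization.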
# Hits are given with their value; 0 = inactive; ? = inconclusive; - = not tested or not shown; ! = not confirmed by another sample; [ ] = remark or other dose. A selection: hits, their analogues and other compounds. The true share with any hit is near 2.3%. Unless noted, the call rests on the fitted dose curve; in most records, active means well fitted curve in the direction sought with a large enough effect; inconclusive means small, poorly fitted or top-dose-only effect, or another doubt; inactive means no such curve, though single readings can be large; an effect the other way counts as inactive or inconclusive.
SMILES,HttQ103 aggreg,JMJD2E inh,HTT ATP protect,GoLoco inh red,FBPA coupling cs,VDR inh
O=C(N/N=C/c1ccc(O)cc1)c1cc[n+](Cc2ccccc2)cc1,0,0,0[10 µM],0,0,0
CCC(C)c1ccccc1N1CC(C(=O)Nc2cccc(S(=O)(=O)N3CCOCC3)c2)CC1=O (stereo unspecified),-,-,-,-,-,0
Cc1cc(C)n2nc(SCC(=O)N/N=C/c3cccc(Br)c3)nc2n1,0,0,0,0,-32.0,0
Cc1ccc(-c2nc(Nc3cccc(C)c3)sc2CC(=O)O)cc1,0[9.22 µM],?,0[10 µM],0,0,0
Oc1c(N=Nc2ccccn2)ccc2ccccc12,3.2µM,?,0,0,0,?
CC(=O)Nc1ccc(C(=O)OCC(=O)N(c2ccccc2)C2CCS(=O)(=O)C2)cc1 (stereo unspecified),-,-,-,-,-,0
COc1ccc(N2CCN(Cc3cc(OC)c(O)c([N+](=O)[O-])c3)CC2)cc1,0,22.4µM,-,0,0,0
Cc1c(C(=O)NC(C)C)oc2c1-c1[nH]ncc1CC2,0,?,0,0,-38.8,0
Cc1cc(C)nc(SC(C(=O)O)c2ccccc2)n1 (stereo unspecified),0,0,0[1.9 µM],0,0,0
CCc1ccc(NC(=O)Cn2c(=O)nc(-c3ccccc3F)c3cc(Cl)ccc32)cc1,-,-,-,-,-,0
CCC(CNc1cc(OC)cc2cccnc12)NC1CCCCC1 (stereo unspecified),0[9.22 µM],0,0[10 µM],28.2µM,0,0
CN(C)c1ccc(CN2CCC(C(N)=O)CC2)cc1,0[9.22 µM],28µM,0[10 µM],0,0,0
CN(C1CCCCC1)S(=O)(=O)c1ccc(=S)[nH]c1,-,-,-,-,-,50µM
CCCCCCCCCCCCCCCCOC[C@H](COP(=O)([O-])OCC[N+](C)(C)C)OC(=O)NC,-,0,0,0,0,0
O=C(c1ccc(Br)cc1)c1coc2ccc(O)cc12,-,-,-,-,-,0
CCOC(=O)C1=C(CC)Nc2ccccc2N/C1=N\S(=O)(=O)c1cc(Br)ccc1Br,17.8µM,0,0,0,0,0
Nc1ncnc2c1nc(Br)n2C1OC2COP(=O)(O)O[C@@H]2C1O (stereo partly specified),-,-,-,-,-,0
C=CC1=C(C)C2=Cc3c(C=C)c(C)c4[n]3[Sn+2][n]3c(c(C)c(CCC(=O)O)c3=CC3=NC(=C4)C(C)=C3CCC(=O)O)=CC1=N2,-,?,0,1.4µM,0,35µM
COc1ccc(OC(=O)c2nc(SCc3ccccc3C)ncc2Cl)cc1,-,-,-,-,-,0
Cc1cc(C)nc(SCC(=O)Nc2ccnc3ccccc23)n1,?,0,-,0,0,0
Cc1ccccc1C(=O)NNC(=S)Nc1cccc(C(F)(F)F)c1,0,0,-,0,0,0
CCOc1ccc(C2C(=O)N(C3CCCCCC3)CC(=O)N2Cc2ccc(C)cc2)cc1OC (stereo unspecified),-,-,-,-,-,0
COc1ccc(Cl)cc1N1C(=O)CN(Cc2cc(OC)c(OC)c(OC)c2)C1=S,-,-,-,-,0,?
O=c1[nH]nnc2sc3c(c12)CCCC3,11.2µM,0,0[10 µM],0,0,0
C=C(C(=O)c1ccccc1)C(c1ccccc1)C(C)C(=O)c1ccccc1 (stereo unspecified),0[1.84 µM],0,0[1.9 µM],0,0,0
SMILES,HttQ103 aggreg,JMJD2E inh,HTT ATP protect,GoLoco inh red,FBPA coupling cs,VDR inh
COc1cccc(N2CCN(c3ncnc4c3cnn4-c3ccc(C)cc3C)CC2)c1,22µM,?,0,0,0,0
CCOC(=O)/C(C#N)=C\c1ccc(OC)c(OC)c1,?,0,0,0,0,0
O=C(CCCCn1c(=O)c2ccccc2n(Cc2cccc(Cl)c2)c1=O)NCc1ccc2c(c1)OCO2,-,-,-,-,-,0
O=C1C=C(N(CCO)Cc2ccccc2)c2ccccc2C1=O,8.9µM,0,0,0,-75,?
O=[N+]([O-])c1ccc(Cl)c(S(=O)(=O)NCCc2ccccn2)c1,-,-,-,-,-,0
CCCCC[C@H](O)/C=C/[C@H]1C(=O)C=C[C@@H]1C/C=C\CCCC(=O)O,-,0,5.62µM!,0,0,31.6µM
COC(=O)c1c(C)oc2ccc(N(C(C)=O)S(=O)(=O)c3ccccc3)cc12,-,-,-,-,0,0
CCc1ccc(-n2nnc(-c3nc(-c4cccs4)no3)c2N)cc1,-,-,-,-,-,0
